# Records with an inconclusive call do not appear. Values without a mark were called inactive. Activity calls are given as the source filed them. Calls follow the shape of the dose curve; as a rule, active = well fitted cell-killing curve with a large enough effect; inconclusive = small, poorly fitted or top-dose-only effect; inactive = flat fitted curve, though single readings scatter.
# Experiment: Cell Viability - SH-SY5Y (AID 544); also: nearly all actives have a fitted effect of over 55% in size;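 as to viability change, negative = cytotoxic: 0% = DMSO alone and -100% = 100 µM tamoxifen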
# Conditions: SH-SY5Y neuroblastoma cell viability; series mostly up to 92.2 µM; viability change, negative = cytotoxic: at the top concentration
# From the text: NIH Chemical Genomics Center [NCGC]
# NIH Molecular Libraries Screening Centers Network [MLSCN]
# National Institutes of Environmental Health Sciences [NIEHS]
# National Toxicology Program [NTP]
# We have developed a 1536-well cell-based assay for quantitative high throughput screening (qHTS) against a number of cell lines to determine in vitro cytotoxicity of small molecules. This particular assay uses the SH-SY5Y cell line which is derived from human neuroblastoma.
# NCGC Assay Protocol Summary:
# The CellTiter-Glo luminescent cell viability assay (Promega) is a homogeneous method to measure the number of viable cells in culture. The end point readout of this assay is based on quantitation of intracellular ATP, an indicator of metabolic activity, using the luciferase reaction. Luciferase catalyzes the oxidation of beetle Luciferin to oxyluciferin and light in the presence of ATP. The luminescent signal is proportional to amount of ATP present.
# Using the CellTiter-Glo luminescent cell viability assay, the amount of cellular ATP was measured in the SH-SY5Y cell line with complete culture medium following compound treatment for 40 hours. The assay was performed in opaque white Kalypsys 1536-well plates. In the screen, tamoxifen and doxorubicin were used as positive controls. Library compounds were measured for their ability to cause acute toxicity in the cell line, as reflected by a decrease in intracellular ATP levels, in a concentration-dependent manner. […] AC50 values were determined from concentration-response data modeled with the standard Hill equation.
# qHTS protocol for CellTiter Glo SH-SY5Y cellular assay
# [Step] [Parameter] [Value] [Description]
# 1. Reagent; 5 uL; 1500 SH-SY5Y cells/well
# 2. Time; 5 hr; 37 °C incubation
# 4. Controls; 23 nL; Tamoxifen 0.34 uM to 100 uM & Doxorubicin 0.02 nM to 100 uM
# 5. Time; 40 hr; 37 °C incubation
# 6. Reagent; 5 uL; CellTiter Glo reagent
# 7. Time; 20 min; Room Temperature
# 8. Detection; Luminescence; Viewlux plate reader
# Keywords: cell viability, cytotoxicity, SH-SY5Y cell line, luminescence, NTPHTS, NTPHTS_NCGC, NIEHS, EPA, DSSTox, MLSMR, MLSCN, NIH Roadmap, qHTS, NCGC
# Potency is read from the fitted curve at half-maximal effect.
Structure (SMILES),"viability change, negative = cytotoxic [%]",Potency
NC(=O)N1c2ccccc2C=Cc2ccccc21,-13.6,–
CCCCOCCOCCOCc1cc2c(cc1CCC)OCO2,-29.1,–
NC(=Nc1ccccc1)Nc1ccccc1,-1.2,–
O=c1[nH]c(=O)n([C@H]2C[C@H](O)[C@@H](CO)O2)cc1Br,-2.6,–
COc1cc(Cc2cnc(N)nc2N)cc(OC)c1OC,2.69,–
CN=C(NC#N)NCCSCc1nc[nH]c1C,1.66,–
CCCCNC(=O)NS(=O)(=O)c1ccc(C)cc1,-4.37,–
COC(=O)[C@H]1[C@H]2C[C@@H]3c4[nH]c5cc(OC)ccc5c4CCN3C[C@H]2C[C@@H](OC(=O)c2cc(OC)c(OC)c(OC)c2)[C@@H]1OC,–,31.6 µM (active)
COc1ccc(CN(CCN(C)C)c2ccccn2)cc1,-12.3,–
Nc1ncn([C@@H]2O[C@H](CO)[C@@H](O)[C@H]2O)c(=O)n1,–,6.31 µM (active)

# Reference: PubChem BioAssay (NCATS)
